# Laboratory results taken from the supplement of paper PMC9262897, “Low-cost anti-mycobacterial drug discovery using engineered E. coli” (Nature Communications, 2022).
# Counter-ions that a name gives are not always drawn. ± gives the standard deviation of the averaged measurements.
# What was measured:
# Experiment in all cases: growth (OD600 after 10 h); higher = more growth (less inhibition)
# [1] = system: E. coli TESEC Alr+ wild-type control; conditions: compound 0.1 mM; raw OD600 reference: median of DMSO wells 0.241, cell-free background 0.041
# Method: (§1)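 TESEC Mtb Alr E. coli, or the Alr+ wild-type control, in 384-well plates with Prestwick library compounds at 0.1 mM and 1% DMSO, across arabinose induction levels of 1E3 to 1E7 nM. Growth is read as OD600 after 10 h at 37 °C in triplicate biological replicates.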
# E. coli TESEC Mtb Alr [2] = conditions: compound 0.1 mM
# Method: as §1
# E. coli TESEC Mtb Asd = conditions: compound 0.1 mM
# Method: (§2)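 TESEC E. coli strains in which the native enzyme is deleted and replaced by arabinose-inducible Mtb Asd, DapB, CysH or TrpD, each grown in its selective medium. Strains were screened against the Prestwick library at 0.1 mM and 1% DMSO in 384-well format at low and high arabinose induction. Growth is read as OD600 after 10 h in triplicate.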
# E. coli TESEC Mtb DapB = conditions: compound 0.1 mM
# Method: as §2
# E. coli TESEC Mtb Alr [3] = conditions: compound 0.1 mM; remark: listed apart in the source
# Method: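 TESEC Mtb Alr E. coli (ΔaraC ΔtolC ΔentC Δalr ΔdadX, arabinose-inducible Mtb Alr) or the Alr+ wild-type control strain, grown in defined M9-fructose medium without D-alanine in 96-well plates with Prestwick library compounds at 0.1 mM and 1% DMSO. Low Alr induction is 0.1 µM arabinose and high induction is 10 mM arabinose.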
# [4] = arabinose 1000 nM, raw OD600 reference: median of DMSO wells 0.294, cell-free background 0.041
# [5] = arabinose 10000 nM, raw OD600 reference: median of DMSO wells 0.264, cell-free background 0.041
# [6] = arabinose 100000 nM, raw OD600 reference: median of DMSO wells 0.201, cell-free background 0.041
# [7] = arabinose 1000000 nM, raw OD600 reference: median of DMSO wells 0.193, cell-free background 0.041
# [8] = arabinose 10000000 nM, raw OD600 reference: median of DMSO wells 0.146, cell-free background 0.041
# [9] = arabinose induction (level): High, raw OD600 reference: median of DMSO wells 0.331, cell-free background 0.041
# [10] = arabinose induction (level): Low, raw OD600 reference: median of DMSO wells 0.417, cell-free background 0.041
# [11] = arabinose induction (level): High, raw OD600 reference: median of DMSO wells […], cell-free background 0.041
# [12] = arabinose induction (level): Low, raw OD600 reference: median of DMSO wells 0.227, cell-free background 0.041
# [13] = arabinose 100 nM, raw OD600 reference: median of DMSO wells 0.413, cell-free background 0.052
# [14] = arabinose 10000000 nM, raw OD600 reference: median of DMSO wells […], cell-free background 0.052
Compound,growth [1],growth (E. coli TESEC Mtb Alr [2]; [4]),growth (E. coli TESEC Mtb Alr [2]; [5]),growth (E. coli TESEC Mtb Alr [2]; [6]),growth (E. coli TESEC Mtb Alr [2]; [7]),growth (E. coli TESEC Mtb Alr [2]; [8]),growth (E. coli TESEC Mtb Asd; [9]),growth (E. coli TESEC Mtb Asd; [10]),growth (E. coli TESEC Mtb DapB; [11]),growth (E. coli TESEC Mtb DapB; [12]),growth (E. coli TESEC Mtb Alr [3]; [13]),growth (E. coli TESEC Mtb Alr [3]; [14])
CN(C)CC/C=C1/c2ccccc2Sc2ccc(Cl)cc21 [Chlorprothixene hydrochloride],0.0398 ± 0.0002,0.0409 ± 0.001,0.03943 ± 0.00032,0.04043 ± 0.00038,0.042 ± 0.0051,0.0425 ± 0.00068,0.0468 ± 0.00058,0.0472 ± 0.0011,0.0467 ± 0.00076,0.0463 ± 0.00046,0.41 ± 0.0049,0.0664 ± 0.0082
COC(=O)Nc1nc2cc(Sc3ccccc3)ccc2[nH]1 [Fenbendazole],0.233 ± 0.0041,0.273 ± 0.022,0.273 ± 0.012,0.189 ± 0.012,0.195 ± 0.057,0.144 ± 0.0032,0.382 ± 0.11,0.434 ± 0.018,0.2 ± 0.013,0.252 ± 0.041,0.421 ± 0.0066,0.352 ± 0.025
COc1cc(N)c(Cl)cc1C(=O)NC1CCN(CCCOc2ccc(F)cc2)CC1OC (stereo not drawn) [Cisapride],0.2147 ± 0.0012,0.2892 ± 0.0012,0.2613 ± 0.0016,0.201 ± 0.03,0.155 ± 0.0047,0.148 ± 0.0037,0.222 ± 0.017,0.357 ± 0.041,0.171 ± 0.003,0.186 ± 0.0052,0.41 ± 0.011,0.458 ± 0.038
CC(=O)NS(=O)(=O)c1ccc(N)cc1 [Sulfacetamide sodic hydrate],0.265 ± 0.006,0.313 ± 0.029,0.261 ± 0.0078,0.237 ± 0.011,0.187 ± 0.02,0.151 ± 0.0041,0.375 ± 0.022,0.407 ± 0.063,0.188 ± 0.0037,0.232 ± 0.048,0.406 ± 0.013,0.353 ± 0.018
Cc1nc(=O)c2cc(CN(C)c3ccc(C(=O)N[C@@H](CCC(=O)O)C(=O)O)s3)ccc2[nH]1 [Raltitrexed],0.229 ± 0.012,0.259 ± 0.0086,0.358 ± 0.013,0.171 ± 0.02,0.173 ± 0.0097,0.162 ± 0.0053,0.269 ± 0.05,0.4225 ± 0.0017,0.188 ± 0.015,0.198 ± 0.029,0.409 ± 0.016,0.322 ± 0.011
COc1ccc2c3c1O[C@H]1C[C@@H](O)C=C[C@@]31CCN(C)C2 [Galanthamine hydrobromide],0.249 ± 0.0042,0.291 ± 0.0095,0.245 ± 0.0045,0.218 ± 0.014,0.161 ± 0.0075,0.1382 ± 0.00072,0.229 ± 0.0098,0.376 ± 0.094,0.186 ± 0.012,0.195 ± 0.016,0.409 ± 0.01,0.34 ± 0.022
COc1ccc(C(=O)NCc2cccnc2)cc1C(=O)NCc1cccnc1 [Picotamide monohydrate],0.234 ± 0.013,0.264 ± 0.034,0.258 ± 0.0067,0.189 ± 0.02,0.161 ± 0.0041,0.132 ± 0.0031,0.256 ± 0.042,0.41 ± 0.037,0.189 ± 0.0065,0.228 ± 0.034,0.4272 ± 0.0023,0.321 ± 0.024
O=C(CCCN1CCN(c2ccccn2)CC1)c1ccc(F)cc1 [Azaperone],0.192 ± 0.0058,0.2624 ± 0.0023,0.294 ± 0.0053,0.164 ± 0.013,0.177 ± 0.0089,0.146 ± 0.0043,0.217 ± 0.017,0.326 ± 0.029,0.194 ± 0.0048,0.264 ± 0.05,0.423 ± 0.0076,0.304 ± 0.01
CN1C(C(=O)Nc2ccccn2)=C(O)c2sccc2S1(=O)=O [Tenoxicam],0.195 ± 0.0081,0.238 ± 0.0097,0.223 ± 0.0086,0.212 ± 0.0097,0.152 ± 0.0064,0.139 ± 0.0027,0.281 ± 0.11,0.223 ± 0.01,0.185 ± 0.0085,0.18 ± 0.0088,0.375 ± 0.05,0.277 ± 0.01
